Measured values taken from PMC5540273 (PLoS ONE, 2017).

Test system: FGFR4
Details: concentration: 1 μM, replicates: in singlicate; n = 1
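Further: KINOMEscan kinase panel screen.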

| SMILES | %Inh |
| --- | --- |
| Nc1ncc(-c2cccnc2)c2scc(-c3ccc4c(c3)CCN4C(=O)Cc3ccccc3)c12 [GSK683281] | 12% |
| c1ccc(Oc2ccc(Nc3ccnc4cc(-c5ccc(CNCCN6CCOCC6)o5)ccc34)cc2)nc1 [GW567145] | 0% |
| Cl.Cl.NCC(NCc1ccc(-c2ccnc3[nH]ccc23)s1)c1ccccc1 (stereo not drawn) [GSK1321565] | 1% |
| CCn1c(-c2nonc2N)nc2c(C#CC(C)(C)O)nc(OC[C@H](N)c3ccccc3)cc21 [GSK943949] | 0% |
| O=C(Nc1cccc(-c2nn3ncccc3c2-c2ccnc(Nc3ccccc3)n2)c1)c1c(F)cccc1F [GSK198271] | 14% |
| CCS(=O)(=O)c1ccc(OC)c(Nc2nccc(-c3c(-c4cccc(NC(=O)c5c(F)cccc5F)c4)nn4ncccc34)n2)c1 [GSK326180] | 16% |
| C[C@@H](Oc1cc(-n2cnc3cc(-c4ccnc(NCCS(C)(=O)=O)c4)ccc32)sc1C(N)=O)c1ccccc1Cl [GSK907232] | 22% |
| Oc1cc(Nc2ccnc3cc(I)ccc23)ccc1F [GW552771] | 0% |
| Nc1ncc(-c2ccc3nccc(-c4ccncc4)c3c2)cc1S(=O)(=O)N1CCOCC1 [GSK1627798] | 0% |
| Cl.Cl.NCC(C(=O)Nc1cc(Br)c(-c2ccnc3[nH]ccc23)s1)c1ccccc1 (stereo not drawn) [GSK1269851] | 44% |
| COc1ccc(Nc2nccc(N3CCC(NC(=O)Nc4cccc(OC)c4)C3)n2)cc1 (stereo not drawn) [GSK1379742] | 0% |
| Cc1cccc(NC(=O)Nc2ccc(Oc3ncnc4ccn(C)c34)cc2)c1 | 0% |
| O=C(Nc1ccccc1F)NC1CCN(c2ccnc(Nc3ccc(F)cc3)n2)CC1 [GSK1379800] | 2% |
| COc1cccc(C2=C(Nc3ccc(Cl)c(C(=O)O)c3)C(=O)NC2=O)c1 [SB-390769] | 25% |
| O=c1[nH]cc(-c2ccc(N3CCOCC3)cc2)c2sc(-c3cn[nH]c3)cc12 [GSK2276055] | 0% |
| COc1ccc(Nc2nccc(NCCNC(=O)c3cc4ccccc4s3)n2)cc1 [GSK1379896] | 9% |
| O=C(Nc1cccc(-c2nn3ccccc3c2-c2ccnc(Nc3cccc(C(F)(F)F)c3)n2)c1)c1c(F)cccc1F [GSK292658] | 0% |

| SMILES | %Inh |
| --- | --- |
| COc1cccc(-c2ccc3c(NC(=O)C4CC4)n[nH]c3n2)c1 [SB-710903] | 9% |
| Cc1cccc(Nc2nc(N[C@H]3CCNC3)ncc2C(N)=O)c1.Cl [GSK2197149] | 0% |
| Fc1ccc(-c2ncn(C3CCNCC3)c2-c2ccnc(Oc3ccc(-c4ccccc4)cc3)n2)cc1 [SB-245391] | 59% |
| O=C(NC1CCN(c2ccnc(Nc3ccc(F)cc3)n2)C1)c1cc2ccccc2s1 (stereo not drawn) [GSK1379716] | 13% |
| COc1cccc(C(=O)Nc2cccc(Oc3ccc4nc(NC(=O)C5CC5)cn4n3)c2)c1 | 48% |
| Cl.NC(=O)c1cccc(Nc2nccc(Nc3ccc(Oc4c(Cl)cccc4Cl)c(Cl)c3)n2)c1 [GW659009] | 0% |
| O=C(Nc1n[nH]c2cc(-c3ccoc3)ccc12)C1CC1 [SB-738481] | 0% |
| Cl.c1ccc(-c2ccc3c(Nc4ccc5[nH]ccc5c4)ccnc3c2)nc1 [GW440138] | 29% |
| COc1ccc(-c2coc3ccc(-c4nnc(SCc5ccc(OC)c(C(F)(F)F)c5)o4)cc23)cc1 | 2% |
| COc1cc2c(cc1OCCN1CCNCC1)ncc1c3ccc(C#N)cc3[nH]c21 | 0% |
| CN(c1ccc(NC(=O)Nc2cc(C(F)(F)F)ccc2F)cc1)c1ccnc(Nc2ccc(S(N)(=O)=O)cc2)n1 [GW809893] | 14% |
| Cn1cc(-c2ccc3c(c2)CCN3C(=O)Cc2cccc(F)c2)c2c(N)ncnc21 [GSK2603358] | 0% |
| CN(C)Cc1ccc(-c2ccc3c(Nc4ccc(Oc5ccccn5)cc4)ccnc3c2)o1 [GW567148] | 0% |
| c1ccc(-c2n[nH]cc2Nc2ccnc3ccccc23)nc1 [GW694077] | 0% |
| COc1ccc(CNC(=O)NC2CCN(c3ccnc(Nc4ccc(F)cc4)n3)CC2)cc1 [GSK1379788] | 0% |
| COc1cc(Nc2nccc(-c3c(-c4cccc(NC(=O)c5c(F)cccc5F)c4)nn4ncccc34)n2)cc(OC)c1OC [GSK327238] | 9% |
